# Screening data as filed in PubChem BioAssay.
# TEAD-YAP inh – TEAD-YAP interaction inhibition | 640,000 compounds, 1.4% hits | AID 1259422 | inhibition, % at 9.12 µM | HEK-TIYL cells, TEAD-Gal4/YAP UAS-luciferase luminescence; in the data active means inhibition above about 32%;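 further: 0% = median of test compound wells and 100% = reference inhibitor wells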
# MITF inh – blocks human microphthalmia-associated transcription factor. inhibition, % at 2.6 µM. AID 1259374. 650,000 compounds, 0.91% hits. AlphaScreen MITF homodimerization, bead proximity signal; in the data active means inhibition above about 50%;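 further: 0% = vehicle wells with protein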
# FBW7 act – activators of human E3 ligase FBW7; Q969H0; AlphaScreen FBW7–phospho-cyclin E peptide binding, activator screen; normalized activity (activation), % at 26.1 µM; 650,000 compounds, 0.13% hits; AID 1259310; in the data active means normalized activity above about 1.9%;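 further: purified mutant Fbw7 with reduced substrate affinity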
# Target sequence (Q969H0 whole entry, looked up): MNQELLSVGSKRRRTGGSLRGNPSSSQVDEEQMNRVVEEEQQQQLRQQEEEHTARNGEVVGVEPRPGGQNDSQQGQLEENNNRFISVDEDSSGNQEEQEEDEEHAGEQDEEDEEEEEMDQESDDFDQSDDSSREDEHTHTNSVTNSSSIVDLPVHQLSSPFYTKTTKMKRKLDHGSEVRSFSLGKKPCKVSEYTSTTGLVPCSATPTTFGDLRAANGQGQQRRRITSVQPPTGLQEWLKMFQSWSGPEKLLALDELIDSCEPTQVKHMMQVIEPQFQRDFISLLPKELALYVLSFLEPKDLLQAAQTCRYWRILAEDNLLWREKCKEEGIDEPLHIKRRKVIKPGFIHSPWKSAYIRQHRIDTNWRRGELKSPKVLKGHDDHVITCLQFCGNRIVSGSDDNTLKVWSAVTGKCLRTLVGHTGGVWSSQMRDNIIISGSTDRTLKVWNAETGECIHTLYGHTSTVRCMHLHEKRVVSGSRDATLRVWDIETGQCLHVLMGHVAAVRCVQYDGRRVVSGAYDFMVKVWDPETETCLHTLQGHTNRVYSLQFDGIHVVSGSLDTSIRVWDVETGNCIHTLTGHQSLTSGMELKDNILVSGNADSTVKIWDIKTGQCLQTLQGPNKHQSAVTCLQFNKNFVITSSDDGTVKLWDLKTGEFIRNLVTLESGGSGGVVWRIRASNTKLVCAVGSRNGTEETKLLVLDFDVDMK
# GPR151 activ – activates the human receptor GPR151. activation, % at 11.2 µM. PathHunter beta-arrestin GPR151 cells, luminescence. Q8TDV0. 650,000 compounds, 1% hits; in the data active means activation above about 4.9%;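 further: 0% = median of compound wells and 100% = cells with positive control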
# MITF inh conf – human MITF inhibition, confirmation. shares compounds with MITF inh. AlphaScreen MITF homodimerization, biotin/His-MITF beads. inhibition, % at 2.6 µM. 4,700 compounds, 16% hits. AID 1259372;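 active means inhibition above a cutoff derived from the DMSO control wells, cut at about 28% in these data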;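 further: 0% = MITF dimer wells with DMSO only; inhibitors lower the bead chemiluminescence by keeping MITF from dimerizing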
# AS interf DR – counter-screen: compounds optically interfering with AlphaScreen | shares compounds with MITF inh | AlphaScreen optical interference counterscreen, cell-free | IC50, µM | 480 compounds, 6% hits; call rule not given here
# AlphaScreen intf2 – counter-screen: compounds optically interfering with AlphaScreen | shares compounds with MITF inh | LysRS AlphaScreen counterscreen, signal interference, triplicate | inhibition, % at 2.6 µM | 4,700 compounds, 7.6% hits | AID 1259376;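 active means inhibition above a cutoff derived from the DMSO control wells, cut at about 30% in these data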
# The depositor's hits bear a star; . = no result given. Only some compounds are listed: those with a hit (about 3.5% of all), similar ones and a draw of the others.
SMILES,TEAD-YAP inh,MITF inh,FBW7 act,GPR151 activ,MITF inh conf,AlphaScreen intf2,others
CCOCCCNCC(=O)N1c2ccc(C)cc2C(C)CC1(C)C (configuration not stated),5,56*,0,1,17,9,
COc1ccc(C)cc1NC(=O)CNCC1CCCO1 (configuration not stated),2,53*,0,-1,3,9,
CCCc1[nH]nc2c1C(c1ccc(OC)cc1OC)C(C#N)=C(N)O2 (configuration not stated),-1,61*,0,-1,11,17,
CN1CCN(CCS(=O)(=O)OCC(F)(F)F)CC1,4,84*,0,1,10,14,
CN1C(=O)[C@H]2CN(C(=O)NC3CCCCC3)CCN2C(=O)[C@@H]1Cc1ccccc1,1,74*,0,1,69*,-11,AS interf DR=>6.5
Cc1cc(C)nc(NC(=O)Cc2c(F)cccc2Cl)c1,-4,5,0,0,.,.,
Cc1cccc(C)c1OCC(=O)N/N=C/c1ccc(O)c(O)c1,14,8,0,0,.,.,
CN1CCN(CC(=O)Nc2ccc(C(F)(F)F)cc2)CC1,-3,67*,0,0,8,15,
O=C(c1ccncc1)N1C2C=CC(C2)C1(C(F)(F)F)C(F)(F)F (configuration not stated),0,68*,0,0,59*,-6,AS interf DR=>6.5
Cc1ccc(OCCN2CCNCC2)c(C)c1,-6,44,0,0,.,.,
Cc1cc2oc3c(c(=O)c2cc1C)C(c1cccnc1)N(CCCN(C)C)C3=O (configuration not stated),-4,83*,0,-1,-7,-4,
CCCc1cc(=O)oc2cc(C)cc(OCC(=O)OCC)c12,12,8,0,-1,.,.,
COCCCNC(=O)COc1cc(C)cc(C)c1C,-9,19,0,-1,.,.,
CCN1CCN(CCOCCOc2ccc(I)cc2)CC1,9,81*,1,1,5,15,
CCOC(=O)C1CCN(C(=O)COc2ccc(Br)cc2Cl)CC1,-2,7,0,-1,.,.,
c1ccc(-c2ccccc2OCCCN2CCNCC2)cc1,-2,64*,0,-1,-2,10,
OCc1ccccc1-c1cnc2c(Nc3ccc(O)cc3)nccn12,-11,3,0,-3,.,.,
Cc1cccc2c1N(C)/C(=C/c1cccc[n+]1C)C=C2,9,-3,0,2,.,.,
CCc1cccc(N(C(=O)c2csnn2)C(C(=O)NC(C)(C)CC)c2ccncc2)c1 (configuration not stated),-4,-6,0,0,.,.,
N#CC1=C(N)OC2=C(C(=O)CCC2)C1c1cn[nH]c1-c1ccc(F)cc1 (configuration not stated),3,6,0,0,.,.,
O=C(Nc1nc(-c2ccc(F)cc2)cs1)c1cc2cc(Br)cc(Br)c2oc1=O,3,100*,0,-1,2,-9,
Cc1nn(C2CCS(=O)(=O)C2)c(Cl)c1CNCc1ccccc1 (configuration not stated),2,58*,0,2,5,-5,
Nc1ncnc(N(c2ccccc2)C2CCCCC2)c1[N+](=O)[O-],-5,16,0,1,.,.,
Cc1cc(S(=O)(=O)NCc2ccsc2)ccc1F,-1,4,1,3,.,.,
CCc1nnc2n1N(C(C)=O)C(c1ccc(Cl)cc1)=C(C(C)=O)S2,19,2,0,0,.,.,
SMILES,TEAD-YAP inh,MITF inh,FBW7 act,GPR151 activ,MITF inh conf,AlphaScreen intf2,others
O=C(NNC(=O)c1ccco1)c1cc2nc(-c3cccs3)cc(C(F)(F)F)n2n1,0,-8,0,1,.,.,
Cc1ccc(-c2nc3cc(NC(=O)C45CC6CC(CC(C6)C4)C5)ccc3o2)cc1,2,7,0,-1,.,.,
OCCN(Cc1ccccc1)Cc1ccc(C(F)(F)F)cc1,1,52*,0,3,-3,0,
O=C(CCl)Nc1ccccc1N1CCCCCC1,14,-3,0,-1,.,.,
CCCCCC1CCC(c2ccc(OC(=O)Cn3c4ccccc4c(=O)c4ccccc43)cc2)CC1 (configuration not stated),11,16,1,-1,.,.,
CCN(O)C(=O)Nc1cccc(Cl)c1,-6,70*,0,0,-7,-5,
CCC(C)NCCOc1ccc(C)c(C)c1 (configuration not stated),-15,4,0,0,.,.,
O=C(c1ccccc1)c1ccc(OCCN2CCOCC2)cc1,-14,83*,0,0,2,4,
O=C(NCc1cccs1)C1CC12CCN(C(=O)Cc1ccc(-c3ccccc3)cc1)CC2 (configuration not stated),8,12,0,1,.,.,
COc1ccc(CCN2COc3c(cc(Cl)c4cccnc34)C2)cc1OC,39*,68*,-1,0,94*,100*,
COCCCNCCCCOc1ccc(C(C)C)c(C)c1,7,58*,0,0,4,15,
Cc1ccc(CN2CCN(S(=O)(=O)c3ccccc3)CC2)cc1,-3,71*,1,3,-5,5,
COCCOC(=O)C1=C(C)NC2=C(C(=O)CCC2)C1c1ccc(O)cc1 (configuration not stated),0,-3,0,1,.,.,
Cc1cc(NC(=O)Cc2ccc(-c3ccccc3)cc2)ccc1N1CCCC1=O,11,8,0,2,.,.,
COc1ccc(-c2c(NC(=O)CN3CCCC(C)C3)oc3ccccc3c2=O)cc1OC (configuration not stated),5,91*,0,0,-10,-4,
O=C(Nc1ccc(C23CC4CC(CC(C4)C2)C3)cc1)c1cc([N+](=O)[O-])ccc1Cl,30,12,0,0,.,.,
Cc1ccccc1N1CCN(C2=NC(=O)/C(=C\c3ccccc3OC(C)C)S2)CC1,0,-1,0,0,.,.,
O=C(Nc1nc2c(s1)CCC2C(=O)NCCCc1ccccc1)c1ccc(F)cc1 (configuration not stated),-10,80*,0,0,4,19,
COc1ccc(OC)c(CN2CCN(CC3CC=CCC3)CC2)c1 (configuration not stated),-3,54*,0,0,-1,12,
O=[N+]([O-])c1cccc(/C=C/c2ccc3cccc(O)c3n2)c1,-37,8,0,-2,.,.,
COc1cc(CNc2ccccc2)cc2c1OCO2,-5,62*,0,0,-1,-4,
CCN(CC)c1nc(NCCOc2ccccc2)nc(Nc2cccc(N(C)C)c2)n1,-6,61*,0,-1,7,6,
Cc1ccc(N2CC(C(=O)Oc3ccc([N+](=O)[O-])cc3)CC2=O)cc1C (configuration not stated),-7,2,0,-2,.,.,
O=C1S/C(=C\c2ccco2)C(=O)N1c1ccccc1Cl,8,78*,0,2,79*,-7,AS interf DR=>6.5
Cc1ccc(S(=O)(=O)N(CC(=O)N2CCN(C)CC2)c2cccc(Cl)c2)cc1,5,-9,0,-1,.,.,
O=C(c1cc(=O)c2ccccc2o1)N1CCCC1,16,1,0,1,.,.,
CC(=O)NNC(=O)CSc1nnnn1-c1cccc(C(C)=O)c1,4,73*,0,2,4,16,
O=S(=O)(Cc1ccccc1)N1CCN(C2CCN(Cc3ccccc3)CC2)CC1,-10,65*,0,0,-7,0,
